According to PubChem BioAssay AID1460 (National Center for Advancing Translational Sciences (NCATS), 2008):
Hit rate of the full screen: of about 270,000 compounds, about 5,800 (2.1%) were called active. Entries that show only a call come without a potency. About 16% were inconclusive and are not listed. The sample holds actives, similar compounds and a random draw of the others, so the mix is not that of the screen. Calls come from the whole dose curve; as a rule, active = well fitted inhibition curve with a large enough effect; inconclusive = small, poorly fitted or top-dose-only effect; inactive = flat fitted curve, though single readings scatter.

target: Microtubule-associated protein tau (Homo sapiens) (UniProt P10636); test: qHTS for Inhibitors of Tau Fibril Formation, Thioflavin T Binding; details: recombinant tau K18 P301L (four-repeat tau fragment), heparin-induced fibrillization, ThT fluorescence; series mostly up to 57.4 µM; note: nearly all actives have a fitted effect of over 55% in size
Outline: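 Tau K18 P301L fragment (15 uM unlabeled plus 0.24 uM Alexa 594-labeled) in 100 mM sodium acetate pH 7 with compound, fibrillization induced by 20 uM heparin for 6 hr at 37 C. Thioflavin T (30 uM) added, fluorescence read after 1 hr (ex 450, em 510 nm).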
Potency is the fitted concentration of half-maximal effect.

Chain of Microtubule-associated protein tau (Homo sapiens) (P10636 561-689 P618L limits assumed): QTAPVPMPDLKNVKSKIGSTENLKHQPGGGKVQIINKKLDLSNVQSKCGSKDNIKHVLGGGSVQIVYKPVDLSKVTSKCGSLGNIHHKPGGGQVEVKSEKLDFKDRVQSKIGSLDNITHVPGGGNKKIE

| Structure (SMILES) | Potency |
| --- | --- |
| CCc1ccc(CNCc2c(C(=O)O)n(Cc3ccc(F)cc3Cl)c3cc(OC)ccc23)cc1 | inactive |
| O=c1[nH]c2c(c(=O)n1Cc1ccccc1)CCC2 | inactive |
| COc1ccc(S(=O)(=O)c2cn(C)c3cc(N4CCCCC4)c(F)cc3c2=O)cc1 | inactive |
| COc1cc(C2C(C(=O)OCCC#N)=C(C)NC3=C2S(=O)(=O)c2ccccc23)cc(OC)c1OC (stereo not given) | inactive |
| COc1ccc(OC)c(-c2noc(N3CCN(c4cc(Cl)ccc4C)CC3)n2)c1 | inactive |
| COc1ccc(Cc2nc3ccc(C(=O)NCc4ccccc4C)cc3o2)cc1 | inactive |
| COc1ccc(C(=O)c2oc3ccccc3c2NC(=O)COc2cccc(C)c2)cc1 | inactive |
| Nc1ccccc1Sc1ccc(C(F)(F)F)cc1[N+](=O)[O-] | inactive |
| CN(Cc1ccccc1)S(=O)(=O)c1ccc(F)c(C(=O)Nc2cccc(Cl)c2Cl)c1 | inactive |
| CCC(CC)C(=O)N1CCc2cc(OC)c(OC)cc2C1COc1ccc(F)cc1 (stereo not given) | inactive |
| COc1ccc(-c2csc(N3CCN(Cc4ccc5c(c4)OCO5)CC3)n2)cc1 | inactive |
| COc1ccccc1CNC(=O)C(=O)NCC(c1ccco1)S(=O)(=O)c1ccc(F)cc1 (stereo not given) | inactive |
| CN1/C(=C\C(=O)c2cccnc2Cl)C(C)(C)c2ccccc21 | inactive |
| CNC(=S)N/N=C/c1ccc(N2CCOCC2)s1 | 17.8 µM (active) |
| Cc1ccc2c(c1)N(CC(=O)NCCCN1CCCCC1)C(=O)c1cccnc1O2 | inactive |
| CCC(=O)N1N=C(c2ccc(OC)cc2)CC1c1cn(-c2ccccc2)nc1-c1cccs1 (stereo not given) | inactive |
| Cc1c(/C=N/N2C(=O)C3C4C=CC(C4)C3C2=O)c2ccccc2n1C (stereo not given) | inactive |
| Cc1cc(-c2n[nH]c(=S)n2/N=C/c2ccco2)n[nH]1 | inactive |
| O=C(NCC(c1cccnc1)N1CCc2ccccc21)c1cccc(C(F)(F)F)c1 (stereo not given) | inactive |
| Cc1ccc(NC(=O)C2CCN(S(=O)(=O)c3cc(-c4noc(C)n4)ccc3C)CC2)c(C)c1 | inactive |
| Cc1ccccc1CNC(=O)CSc1nnc(C)c2c(C)n(-c3ccccc3)nc12 | inactive |
| O=C(NC1CC1)c1ccc2c(c1)NC(=O)c1ccccc1S2 | inactive |
| Nc1nc(-c2sc3nc4c(cc3c2N)CCCC4)nc(N2CCOCC2)n1 | 3.55 µM (active) |
| CCN1/C(=C/C(=S)Nc2ccccc2)Sc2ccccc21 | 3.55 µM (active) |
| C=CC[n+]1c(-c2ccc(C)cc2)csc1NNC(=O)Nc1ccccc1 | 15.8 µM (active) |
| CCOC(=O)C1=C(c2ccc(OC)cc2)C(=O)c2ccccc2C1=O | 14.1 µM (active) |
| CCc1ccc(NC(=O)c2nn(-c3ccc(C)cc3)c(=O)n(C)c2=O)cc1 | inactive |

| Structure (SMILES) | Potency |
| --- | --- |
| O=C(CCc1nc(CN2CCN(S(=O)(=O)c3ccc(Cl)cc3)CC2)no1)N1CCCCC1 | inactive |
| CCCOc1ccc(NC(=O)CC2C(=O)N(c3ccccc3)C(=O)N2Cc2ccco2)cc1 (stereo not given) | inactive |
| CNc1ccc(SC#N)cc1 | 12.6 µM (active) |
| COc1ccc(-c2csc(NC(=O)c3ccc(N4C(=O)CCC4=O)cc3)n2)cc1OC | inactive |
| CS(=O)(=O)c1ccc2c(c1)SC1=NC(=O)/C(=C/c3ccco3)C(=N)N12 | 7.08 µM (active) |
| Cc1c(NC(=O)/C=C/C(=O)O)cccc1[N+](=O)[O-] | inactive |
| COC(=O)C1=C(C)N(C(C)c2ccccc2)C(=O)/C1=C\c1ccco1 (stereo not given) | 22.4 µM (active) |
| Cc1oc2c(c1C(=O)N1CCOCC1)C(=O)c1ccccc1C2=O | inactive |
| Cc1ccc(-n2c(SCC(=O)c3ccccc3)nc3c([nH]c4ccccc43)c2=O)cc1 | inactive |
| CCN(CCCNC(=O)c1c(C)oc2ncn(CC(C)C)c(=O)c12)Cc1ccccc1 | inactive |
| Cc1ccc(C(=O)CC2(O)C(=O)N(CCc3ccccc3)c3ccc(Br)cc32)cc1 (stereo not given) | inactive |
| CCn1cc(C(=O)OCC(=O)Nc2cc(C)cc(C)c2)c(=O)c2ccc(C)nc21 | inactive |
| CCc1ccc(NC(=O)CCCc2nnc3n(CCCOC)c(=O)c4sccc4n23)cc1 | inactive |
| COc1cccc(-n2c(=O)c3c(C)c(C(=O)N(C)C)sc3n(Cc3cccc(C)c3)c2=O)c1 | inactive |
| COc1cc(NC(=O)c2noc3c2CSc2ccccc2-3)cc(OC)c1OC | inactive |
| COc1ccccc1N=Cc1c(O)c2ccccc2oc1=O | inactive |
| CCCS(=O)(=O)N1CCCC(C(=O)NCc2ccco2)C1 (stereo not given) | inactive |
| Cc1ccc(/C=C(\C#N)C(=O)Nc2cccc3ncccc23)o1 | 14.1 µM (active) |
| CC(CNC(=O)c1nnc(Cc2cccc(F)c2)o1)c1ccccc1 (stereo not given) | inactive |
| COC(=O)c1ccc(NC(=O)c2cc(Cl)ccc2OC)cc1 | inactive |
| c1ccc(CSc2nnc(-c3ccco3)c(-c3ccco3)n2)cc1 | 7.94 µM (active) |
| Cc1ccc(NC(=O)Cn2cnc3nc4c(cc3c2=O)CCCC4)cc1Cl | inactive |
| Cc1cc(C)cc(NC(=O)CCCc2nc(-c3ccccc3Cl)no2)c1 | inactive |
| O=C(Nc1ccc(F)cc1F)c1ccc2c(=O)n3c(nc2c1)CCCCC3 | inactive |
| CCN(CC)c1ccc(NC(=O)CN2CCN(CC(=O)Nc3ccc(Cl)cc3)CC2)cc1 | inactive |
| O=C1OC(NC(=O)c2ccccc2)C(N2CCOCC2)=C1Cl (stereo not given) | inactive |
| CCOc1cc(C2C(C(=O)OC)=C(C)NC3=C2C(=O)c2ccccc23)ccc1O (stereo not given) | 14.1 µM (active) |

| Structure (SMILES) | Potency |
| --- | --- |
| COc1ccc(C2C(=O)N(C3CCCCC3)CC(=O)N2Cc2ccccc2Cl)cc1OC (stereo not given) | inactive |
| Cc1cc(C)n(-c2ccc(C(=O)O)cc2[N+](=O)[O-])n1 | inactive |
| COc1ccc(NC(=O)CCNS(=O)(=O)c2ccc3c(c2)CCCC(=O)N3)cc1Cl | inactive |
| Cc1cc(/C=N/n2cnnc2)c(C)n1-c1cccc(C(=O)O)c1 | inactive |
| C#CCN1C(=O)C(O)(CC(=O)c2cc(OC)ccc2OC)c2ccccc21 (stereo not given) | inactive |
| COc1ccc(OCc2ccc(-c3nc(C#N)c(N4CCN(c5ccccc5)CC4)o3)o2)cc1 | inactive |
| Cc1c(NC(=O)Nc2ccccc2)cccc1[N+](=O)[O-] | inactive |
| Cc1ccc(-c2nc(Cn3c(=O)cc(-c4ccccc4)c4c(C)nn(C)c43)c(C)o2)cc1 | inactive |
| Cc1cc(C)cc(NS(=O)(=O)c2cc3c(cc2C)NC(=O)CO3)c1 | inactive |
| Nc1ccc(N=Nc2ccccc2Cl)c(N)n1 | 2 µM (active) |
| Cc1cc(Oc2ccccc2)nc(N2CCOCC2)n1 | inactive |
| O=C(NCCc1ccccc1)C(=O)NCC(c1ccco1)S(=O)(=O)c1ccccc1 (stereo not given) | inactive |
| CCc1ccc(CNC(=O)c2ccc(CS(=O)c3ccc(Br)cc3)o2)cc1 (stereo not given) | inactive |
| O=C1c2ccccc2C(=O)c2c1cccc2N1CCN(Cc2ccccc2)CC1 | 14.1 µM (active) |
| COc1cccc(CNCc2c(C(=O)O)n(Cc3ccc(C)cc3)c3cc(C)ccc23)c1OC | inactive |
| O=C(N/N=C/c1ccc2c(c1)OCO2)c1ccc(Cn2cc([N+](=O)[O-])cn2)o1 | inactive |
| Cc1ccc(NC(=O)Nc2ccccc2)c(Br)c1 | inactive |
| CCOC(=O)c1c(N)sc(C(C)=O)c1C | inactive |
| Cc1nn(C)c(Oc2ccccc2)c1[N+](=O)[O-] | inactive |
| CCN(CC)C(=O)C(=O)Nc1cccc(Br)c1 | inactive |
| COc1ccccc1-c1noc(-c2ccc(NCc3ccccc3)c([N+](=O)[O-])c2)n1 | inactive |
| COc1ccc(N2C(=O)CC(Nc3ccc(F)cc3)C2=O)c([N+](=O)[O-])c1 (stereo not given) | inactive |
| COc1ccc(CNC(=O)COCc2cc(-c3cccs3)on2)cc1OC | inactive |
| Cc1cccc(-n2ccnc2SCC(=O)Nc2cccc3ccccc23)c1C | inactive |
| Cc1cc(C)c([N+](=O)[O-])cc1-c1ccc(/C=N/NC(=O)c2nonc2N)o1 | 5.01 µM (active) |
| O=C(Nc1ccc(F)cc1F)c1cnn(-c2ccc(F)cc2)c1-n1cccc1 | inactive |
| COc1cccc(CC(=O)Nc2ccc(-c3csc(C)n3)cc2)c1 | inactive |

| Structure (SMILES) | Potency |
| --- | --- |
| O=C(NCc1cccnc1)C(=O)Nc1nc(-c2ccccc2)cs1 | inactive |
| CC[C@@H]1Cc2cc(O)ccc2C2=C1c1ccc(O)cc1C[C@H]2CC | 17.8 µM (active) |
| O=C(NCc1ccc(Cl)cc1)c1ccc2c(c1)nnn2C1CCCC1 | inactive |
| CCCNC(=O)C1CC(=O)N(c2ccc(OCC(=O)Nc3cccc(C)c3C)cc2)C1 (stereo not given) | inactive |
| COc1cc(/C=C(\C#N)c2nc3c(s2)CC(C)CC3)ccc1O (stereo not given) | 12.6 µM (active) |
| O=C(CCC1N=C2c3ccccc3N=C(SCc3ccccc3F)N2C1=O)NCCc1ccccc1 (stereo not given) | inactive |
| O=C(COC(=O)Cc1ccc(F)cc1)Nc1cc(S(=O)(=O)N2CCOCC2)ccc1N1CCCC1 | inactive |
| COc1ccc(/C(O)=C2/C(=O)C(=O)N(c3nc(C)c(C)s3)C2c2ccco2)cc1 (stereo not given) | inactive |
| COc1ccccc1N1CCN(C2C(=O)c3ccccc3N2C(C)=O)CC1 (stereo not given) | inactive |
| O=C(Nc1ccccc1Cl)c1ccc2nsnc2c1 | inactive |
| COc1ccc2c(Sc3ccc(C)cc3)c(C(=O)NC(C)c3ccccc3)[nH]c2c1 (stereo not given) | inactive |
| COc1ccc(Cl)cc1C(=O)NNC(=S)NC(=O)/C=C/c1ccco1 | 11.2 µM (active) |
| Cc1ccc(-c2cn3c(n2)sc2cc(C(=O)NCCCc4ccccc4)ccc23)cc1 | inactive |
| CCN(CC)c1ccc(/C=N/NC(=O)c2cnccn2)c(O)c1 | 5.62 µM (active) |
| COc1cc(/C=N/NC(=O)Nc2ccccc2)ccc1OCCOc1ccccc1C | inactive |
| CCOC(=O)c1ccccc1NS(=O)(=O)c1ccc(OC)cc1 | inactive |
| O=[N+]([O-])c1ccc(N2CCN(S(=O)(=O)c3ccc4ccccc4c3)CC2)cc1NCc1ccco1 | inactive |
| COc1ccccc1CNc1ccc(-c2nc(-c3ccccc3C)no2)cc1[N+](=O)[O-] | inactive |
| CCCN(CC(=O)Nc1ccc(C(N)=O)cc1)CC(=O)Nc1ccccc1C | inactive |
| O=C(Nc1ccc2nccnc2c1)c1ccco1 | inactive |
| COc1ccc(Cl)cc1S(=O)(=O)N1CCC(c2ccncc2)CC1 | inactive |
| COc1cccc(C(=O)Nc2ccc(N3CCCC3)cc2)c1 | 14.1 µM (active) |
| Cc1ccc(Cl)cc1NC(=O)C(C)n1nnc2sc(-c3ccccc3)cc2c1=O (stereo not given) | 17.8 µM (active) |
| O=S(=O)(NCCc1nnc2ccc(SCc3ccc(Cl)cc3Cl)nn12)c1ccccc1 | inactive |
